SMARCA2 activ: SMARCA2 (BRM) function activators, primary screen, cell-based, luminescence, high throughput; MG213 cells, MMTV-luciferase reporter, dexamethasone, overnight; activation, % at 9.1 µM; 1% of 370,000 active; in the data active means activation above about 7.8%;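 further: 0% = vehicle wells and 100% = reference activator wells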
MsrA inhibitor: bovine MsrA enzyme inhibitors, primary screen, biochemical, absorbance, HTS; Methionine sulfoxide reductase A (Bos taurus); purified bovine MsrA, absorbance read-out; inhibition, % at 15.5 µM; 0.75% of 360,000 active; AID 651718, 2012; in the data active means inhibition above about 4.5%;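 further: 0% = vehicle wells with enzyme and 100% = reference inhibitor wells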
KLK7 zymogen act: proKLK7 zymogen activators, primary screen, biochemical, fluorescence intensity. AID 652039, 2013. Kallikrein-7 (Homo sapiens), P49862. 0.9% of 370,000 active. activation, % at 7 µM. purified proKLK7, EDANS-DABCYL substrate fluorescence; 100% is mature enzyme control, 0% vehicle;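 active means activation above the mean of all tested compounds plus 3 SD, computed per campaign excluding outliers beyond control limits, cut at about 13% in these data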
Target sequence (P49862 whole entry, looked up): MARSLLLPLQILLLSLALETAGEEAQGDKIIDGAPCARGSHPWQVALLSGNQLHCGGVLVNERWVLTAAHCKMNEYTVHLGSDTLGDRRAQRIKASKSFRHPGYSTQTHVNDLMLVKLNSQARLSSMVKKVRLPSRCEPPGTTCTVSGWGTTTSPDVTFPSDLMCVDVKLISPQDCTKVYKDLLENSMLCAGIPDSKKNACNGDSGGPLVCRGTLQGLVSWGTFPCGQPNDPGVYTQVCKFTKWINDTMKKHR
MsrA act: bovine MsrA enzyme activators, primary screen, biochemical, absorbance, HTS; purified bovine MsrA, absorbance read-out; activation, % at 10.6 µM; Methionine sulfoxide reductase A (Bos taurus); 0.3% of 360,000 active; AID 602163, 2012; in the data active means activation above about 7.5%;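 further: 0% = vehicle and 100% = reference activator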
Starred values were filed as active, the others as inactive; ! = a repeat was not active. Hits are enriched below; roughly 2.8% of the tested compounds scored in any of these assays.

For Cn1c(N)c(C(=O)CCl)c(=O)n(Cc2ccccc2)c1=O the results were SMARCA2 activ -0.3, MsrA inhibitor -0.7, KLK7 zymogen act 0.8 and MsrA act -1.0.
`CCN(CC)c1c([N+](=O)[O-])ncn1C` gave SMARCA2 activ 0.2, MsrA inhibitor 0.5, KLK7 zymogen act 0.1 and MsrA act 0.3.
For COc1ccc([N+](=O)[O-])cc1NC(=O)COC(C)=O the results were SMARCA2 activ 0.1, MsrA inhibitor 2.0, KLK7 zymogen act 0.0 and MsrA act -3.9.
For CCCc1cc(NCCCN2CCOCC2)n2c(nc3ccccc32)c1C#N the results were SMARCA2 activ 1.4, MsrA inhibitor 1.1, KLK7 zymogen act -11.3 and MsrA act -1.5.
O=C(N/N=C/c1ccccc1OCc1ccccc1)c1cccs1 was read as SMARCA2 activ 7.9*, MsrA inhibitor 0.0, KLK7 zymogen act -3.4 and MsrA act -7.0.
Cc1cccc(-c2cc3c(nn2)-c2ccccc2C3=O)c1 was read as SMARCA2 activ 5.2, MsrA inhibitor -0.9, KLK7 zymogen act -0.4 and MsrA act 6.5.
For CCCCCCSc1ccc([C@H]2N[C@@](C)(C(=O)OC)[C@H]3C(=O)N(C)C(=O)[C@@H]23)cc1 the results were SMARCA2 activ 1.6, MsrA inhibitor 0.0, KLK7 zymogen act 0.2 and MsrA act 8.4*.
CCC(=O)OC1(C)C(=O)C2=COC(c3ccc(OC)cc3)=CC2=C(Br)C1=O (configuration not stated) was read as SMARCA2 activ 1.5, MsrA inhibitor 1.4, KLK7 zymogen act 0.4 and MsrA act 10.1*.
Screening O=C(CCN1C(=O)C2C3C=CC(C3)C2C1=O)Nc1ccccn1 (configuration not stated) returned SMARCA2 activ 7.8*, MsrA inhibitor 0.6, KLK7 zymogen act -0.6 and MsrA act -3.0.
NC(=S)N=Nc1c(O)n(CCCl)c2ccccc12 was read as SMARCA2 activ -1.4, MsrA inhibitor 4.6*, KLK7 zymogen act 0.3 and MsrA act -2.0.
`O=C(OCC(=O)N1CCCc2ccccc21)c1cc(Cl)ccc1O` gave SMARCA2 activ -2.2, MsrA inhibitor 1.5, KLK7 zymogen act 0.9 and MsrA act -1.2.
`CCN(CC)CCCNC(=O)c1cn(C(C)c2ccccc2)nn1` (configuration not stated) gave SMARCA2 activ -4.8 and KLK7 zymogen act 0.1.
Screening CCOc1cc(S(=O)(=O)N2CCN(S(=O)(=O)CC)CC2)c(OCC)cc1-n1cnnn1 returned SMARCA2 activ -2.2, MsrA inhibitor -0.1, KLK7 zymogen act 0.8 and MsrA act -3.4.
For CCn1c(SCC(=O)Nc2ccc(NC(=O)c3ccco3)cc2)nnc1-c1cccs1 the results were SMARCA2 activ -3.5, MsrA inhibitor 0.5, KLK7 zymogen act 99.8* and MsrA act -1.7.
Screening O=C(Nc1cc(Cl)cc(Cl)c1)N[C@@H]1CC[C@@H](CCNS(=O)(=O)c2cccc(F)c2)O[C@@H]1CO returned SMARCA2 activ -6.0, MsrA inhibitor 0.8 and KLK7 zymogen act 0.2.
For COc1cc(/C=N/Nc2nncn2/N=C/c2ccc(O)c(OC)c2)ccc1O the results were SMARCA2 activ -5.3, MsrA inhibitor 4.6*, KLK7 zymogen act -1.5 and MsrA act 5.3.
Screening O=C(NCCCNc1ccc(C(F)(F)F)cc1[N+](=O)[O-])c1cc(F)c(F)cc1Cl returned SMARCA2 activ -0.8, MsrA inhibitor -0.2, KLK7 zymogen act 0.1 and MsrA act 8.7*.
Screening O=C1Cn2nnc(-c3ccccc3)c2C2c3cc(Br)ccc3CCN12 (configuration not stated) returned SMARCA2 activ -1.4, MsrA inhibitor -2.9 and KLK7 zymogen act 1.0.
Screening C=CCN1[C@@H](C)COc2cccc(N3CCCC3)c2S1(=O)=O returned SMARCA2 activ -0.2 and KLK7 zymogen act 0.5.
Screening CCOc1ccccc1C(c1c(C)n(C)n(-c2ccccc2)c1=O)c1c(C)n(C)n(-c2ccccc2)c1=O returned SMARCA2 activ -2.9, MsrA inhibitor -0.7, KLK7 zymogen act -0.8 and MsrA act -2.8.
For COc1ccc(/C=C/C(=O)c2ccc[nH]2)c(OC)c1OC the results were SMARCA2 activ -0.5, MsrA inhibitor 4.6*, KLK7 zymogen act 0.9 and MsrA act -1.9.
`COCCNC(=O)C1CCCN(C(=O)COc2ccc(Cl)cc2Cl)CC1` (configuration not stated) gave SMARCA2 activ -0.6, MsrA inhibitor -1.7, KLK7 zymogen act 0.8 and MsrA act -2.2.
`Clc1ccc(/C=N/Nc2nnc(Cl)c3ccccc23)cc1` gave SMARCA2 activ 4.4, MsrA inhibitor 0.9, KLK7 zymogen act -0.8 and MsrA act -1.0.
CCOC(=O)c1ccc2[nH]c(C)c(C)c2c1 was read as SMARCA2 activ 7.9*, MsrA inhibitor -1.2, KLK7 zymogen act -0.2 and MsrA act 0.4.
CC(=O)[C@@]1(O)Cc2c(O)c3c(c(O)c2[C@H](O[C@H]2C[C@H](N)[C@H](O)[C@H](C)O2)C1)C(=O)c1ccccc1C3=O was read as SMARCA2 activ -11.9, MsrA inhibitor 4.6*, KLK7 zymogen act -0.6 and MsrA act 1.3.
For CC(C)c1ccc(N(CC(=O)NCCc2ccccc2)C(=O)c2csnn2)cc1 the results were SMARCA2 activ 7.8*, MsrA inhibitor -0.2, KLK7 zymogen act 0.1 and MsrA act 1.9.
Cc1ccc(N(C)c2nc(N)nc(N)c2N=O)cc1 was read as SMARCA2 activ -5.1, MsrA inhibitor 0.1 and KLK7 zymogen act 43.9*.
`Oc1ccc2ccccc2c1CN1CCOCC1` gave SMARCA2 activ -4.2, MsrA inhibitor -0.4, KLK7 zymogen act -2.2 and MsrA act -5.3.
For CC(CCCN1CCCC1)Nc1ccnc2cc(Cl)ccc12 (configuration not stated) the results were SMARCA2 activ -2.5, MsrA inhibitor 4.8*, KLK7 zymogen act 0.4 and MsrA act -1.2.
`COc1ccc(/C(O)=C2/C(=O)C(=O)N(CCCN(C)C)C2c2cccc(Cl)c2)cc1OC` (configuration not stated) gave SMARCA2 activ -2.6, MsrA inhibitor 9.6*, KLK7 zymogen act 0.2 and MsrA act -0.9.
`CC1=C(O)C(=O)C(c2c(C)cc(C)c(Br)c2C)=C(O)C1=O` gave SMARCA2 activ -2.9, MsrA inhibitor 1.7, KLK7 zymogen act -0.2 and MsrA act -5.9.
Cc1ccccc1NC(=O)COc1ccc2c(c1)OC(C)(C)CC2=O was read as SMARCA2 activ -4.9, MsrA inhibitor -1.4, KLK7 zymogen act -0.1 and MsrA act -5.7.
Screening CCOC(=O)C(Oc1ccc2c(-c3ccc(OC)cc3)cc(=O)oc2c1C)c1ccccc1 (configuration not stated) returned SMARCA2 activ -4.5, MsrA inhibitor -0.5, KLK7 zymogen act 0.1 and MsrA act -1.1.
Screening COc1ccc(-c2coc3cc(O)cc(O)c3c2=O)cc1 returned SMARCA2 activ 0.7, MsrA inhibitor 2.1, KLK7 zymogen act 0.1 and MsrA act -7.1.
COc1ccc(S(=O)(=O)NCCOc2ccc(Cl)cc2)cc1 was read as SMARCA2 activ -1.6, MsrA inhibitor -0.3, KLK7 zymogen act 0.0 and MsrA act 3.1.
O=C(CSc1nnc(CCCN2C(=O)c3cccc4cccc(c34)C2=O)n1-c1ccccc1)N1CCCCC1 was read as SMARCA2 activ 8.1*, MsrA inhibitor 0.4, KLK7 zymogen act 0.5 and MsrA act -3.9.

Assay outcomes: PubChem BioAssay, The Scripps Research Institute Molecular Screening Center
